Measured values reported in PMC4336329 (PLoS ONE, 2015).
In all, about 310,000 compounds went through this assay and about 14,000 (4.5%) showed an effect of 50% or more. Effects have a minus sign here. The sample as a whole holds a higher share of strong results than the screen did.

Target: human ether-à-go-go-related gene (hERG) potassium channel (human, UniProt Q12809)
Experiment: primary screen, population patch clamp on CHO cells stably expressing hERG; higher = less effect of the substance
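Also: peak tail current of the secondary pulse compared with the same well before compound.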

human ether-à-go-go-related gene (hERG) potassium channel, sequence (Q12809 whole entry, looked up): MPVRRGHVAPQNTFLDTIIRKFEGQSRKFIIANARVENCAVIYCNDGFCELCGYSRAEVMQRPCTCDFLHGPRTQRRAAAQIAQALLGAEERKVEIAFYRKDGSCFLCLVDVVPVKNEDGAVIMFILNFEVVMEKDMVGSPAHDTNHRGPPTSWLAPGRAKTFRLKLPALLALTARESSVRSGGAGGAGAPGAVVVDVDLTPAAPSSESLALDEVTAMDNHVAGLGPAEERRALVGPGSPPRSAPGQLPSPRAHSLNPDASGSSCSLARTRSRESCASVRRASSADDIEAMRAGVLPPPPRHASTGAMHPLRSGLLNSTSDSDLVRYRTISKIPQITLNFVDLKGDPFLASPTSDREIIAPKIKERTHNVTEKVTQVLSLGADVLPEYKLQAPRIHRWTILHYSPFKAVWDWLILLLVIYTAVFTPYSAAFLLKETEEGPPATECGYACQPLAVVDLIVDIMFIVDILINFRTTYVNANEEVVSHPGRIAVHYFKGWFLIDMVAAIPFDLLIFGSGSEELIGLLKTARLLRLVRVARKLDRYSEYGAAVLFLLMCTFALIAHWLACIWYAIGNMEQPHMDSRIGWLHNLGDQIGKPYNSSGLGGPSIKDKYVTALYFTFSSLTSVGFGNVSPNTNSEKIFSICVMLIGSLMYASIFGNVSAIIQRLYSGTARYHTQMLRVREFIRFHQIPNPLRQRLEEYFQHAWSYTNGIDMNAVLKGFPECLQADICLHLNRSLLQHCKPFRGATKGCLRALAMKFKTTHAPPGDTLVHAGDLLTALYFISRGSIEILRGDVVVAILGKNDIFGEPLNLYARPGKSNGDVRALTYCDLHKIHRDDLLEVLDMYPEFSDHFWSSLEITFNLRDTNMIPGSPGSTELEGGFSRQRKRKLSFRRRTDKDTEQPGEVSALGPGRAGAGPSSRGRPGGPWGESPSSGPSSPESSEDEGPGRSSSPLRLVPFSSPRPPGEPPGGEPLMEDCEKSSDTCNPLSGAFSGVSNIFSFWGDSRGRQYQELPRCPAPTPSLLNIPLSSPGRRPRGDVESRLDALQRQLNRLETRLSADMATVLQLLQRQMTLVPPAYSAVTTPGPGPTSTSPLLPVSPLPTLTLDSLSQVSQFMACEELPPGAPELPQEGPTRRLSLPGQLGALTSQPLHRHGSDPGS

Row | Compound | hERG current change (%, negative = inhibition) at 10uM [%]
1 | Cc1ccc(Oc2ncnc(N)c2[N+](=O)[O-])cc1C | 31.8
2 | O=C(N/C(=C/c1ccccc1)C(=O)N1CCOCC1)c1ccc([N+](=O)[O-])cc1 | -64.2
3 | O=C(Nc1ccccc1)N(CCCN1CCOCC1)Cc1cc2cc3c(cc2[nH]c1=O)OCCO3 | -2.99
4 | CCOc1ccc(-n2c(SCC(N)=O)nc3c(c2=O)SCC3)cc1 | 12
5 | Cc1ccc(-n2cc[nH]c2=S)cc1C | 22.7
6 | COc1cc2nc(SCC(=O)c3ccc(Br)cc3)n3nc(C)nc3c2cc1OC | -17.7
7 | O=C(NCc1ccco1)c1ccc([N+](=O)[O-])cc1Cl | -3.96
8 | Cn1nccc1C(=O)NC1CCN(Cc2ccccc2)CC1 | -14.4
9 | O=S(=O)(c1ccccc1)N1CCN(C(=S)NCc2ccccc2)CC1 | -50.3
10 | Nc1nc(CSC(=S)N2CCOCC2)nc(Nc2ccc(F)cc2)n1 | 7.31
11 | Cc1ccccc1C(=O)Nc1cccc(C(=O)N/N=C/c2cc(Cl)cc([N+](=O)[O-])c2O)c1 | 7.34
12 | CCOC(=O)/C(N=Nc1c(Br)cc(Br)cc1Br)=C(\C)O | 6.47
13 | Cc1nc(NCCCN2CCOCC2)c2oc3ccccc3c2n1.Cl | -15.5
14 | Cc1ccc(C(=O)C2CCN(CC(=O)Nc3ccc4c(c3)OCCO4)CC2)cc1 | -2.3
15 | CCC(C)(C)NC(=O)C(c1ccc(OC)cc1)N(C(=O)CCC(=O)Nc1cc(C)on1)c1ccc(OC)cc1OC (centres unmarked) | -7.89
16 | CC(=O)Oc1ccccc1C(=O)N(C1CCCCC1)C1CCCCC1 | 15.3
17 | CCN1C(=NCc2cccc(Cl)c2)N[C@@H](c2cccc(F)c2)C(C(=O)OC)=C1C | -41.4
18 | O=C(CNC(=O)c1cccs1)Nc1ccncc1 | 8.67
19 | COc1ccc(OCC(=O)N2CCN(C(C)C)CC2)cc1.O=C(O)C(=O)O | 6.62
20 | C=CCn1c(COc2ccccc2OC)nc2ccccc21 | -0.267
21 | Cc1cccc(N2N=C(C(=O)O)CCC2=O)c1 | 10.2
22 | CC(C)(O[C@@H]1O[C@H](CO)[C@@H](O)[C@H](O)[C@H]1O)[C@@H]1CC=C(C(=O)O)CC1 | 15.5
23 | C=CCn1cccc(C(=O)Nc2ccc(F)cc2)c1=O | -24.8
24 | CCC(C(=O)Nc1cc(C)nn1-c1nc(C)cc(C)n1)c1ccccc1 (centres unmarked) | -67.7
25 | CSCCC(NC(=O)c1ccc([N+](=O)[O-])cc1Cl)C(=O)OCC(=O)N1CCN(C(C)=O)CC1 (centres unmarked) | 3.12
26 | N/C(Cc1ccc([N+](=O)[O-])cc1)=N\OC(=O)c1ccco1 | -26.8
27 | CCOCCCn1c(=N)c(C(=O)NCCN2CCOCC2)cc2c(=O)n3cccc(C)c3nc21 | -53.6

Row | Compound | hERG current change (%, negative = inhibition) at 10uM [%]
28 | Cc1nn(CCC(=O)Nc2cccc(C#N)c2)c(C)c1S(=O)(=O)N1CCCCC1 | -1.67
29 | CC1CCN(CCCNC(=O)c2ccc3c(Cl)c4c(nc3c2)CCCC4)CC1 | -40.9
30 | Cc1ccccc1NCC(=O)N/N=C\c1ccc2c(c1)OCO2 | -0.637
31 | COc1cc(CN2CCC(n3nccc3NC(=O)CCCc3ccccc3)CC2)ccc1F | -66.5
32 | OC(CNCCc1ccccc1)c1ccccc1 (centres unmarked) | -0.0558
33 | COCC(C)N1CCC(n2nccc2NC(=O)CCCc2ccccc2)CC1 (centres unmarked) | -15.2
34 | COc1ccc(Nc2nc(NCCN3CCOCC3)nc(Nc3ccc(OC)cc3)n2)cc1 | -78.2
35 | N=c1c(C(=O)NCc2ccco2)cc2c(=O)n3ccccc3nc2n1Cc1ccccc1 | -79.3
36 | O=c1c2[nH]c3ccc(F)cc3c2ncn1CCCn1ccnc1 | -61.1
37 | O=C1C(=O)N(CCN2CCOCC2)C(c2ccncc2)/C1=C(/O)c1ccc2c(c1)OCO2 (centres unmarked) | 8.87
38 | O=C(NCCCn1ccnc1)/C(=C/c1ccc(Cl)cc1)NC(=O)c1ccccc1 | -74.7
39 | Brc1ccccc1C1=Nn2c(nnc2-c2ccccc2)SC1 | 14.5
40 | COC(=O)c1c(NC(=O)c2ccco2)sc2c1CC(C)(C)NC2(C)C | -21.2
41 | COc1ccc(CNS(=O)(=O)CCNC(=O)c2ccccc2)cc1 | -4.36
42 | CCOc1ccc(S(=O)(=O)N2CCN(C(=S)NCc3ccccc3)CC2)cc1 | -18.2
43 | O=c1c2cc(NC(=S)N3CCCCCC3)ccc2nc2n1CCCCC2 | -43.9
44 | CSCC(C)N1CCC(n2nccc2NC(=O)CCCc2ccccc2)CC1 (centres unmarked) | -47.5
45 | CC(=NCCCn1ccnc1)c1c(O)n(C)c(=O)n(C)c1=O | -9.42
46 | CCCCn1c(NCc2cccs2)nc2ccccc21 | -55.9
47 | NNC(=O)c1ccc(Cn2cccn2)o1 | 5.58
48 | COc1ccc(C2C(C#N)=C(N)Oc3n[nH]c(C)c32)cc1Cn1cc([N+](=O)[O-])cn1 (centres unmarked) | -14
49 | O=C(COc1ncnc2ccccc12)Nc1cccc([N+](=O)[O-])c1 | -2.61
50 | CCOC(=O)N1CCN(C(=O)Cn2ccc3c(OC)cccc3c2=O)CC1 | 6.78
51 | O=C(NCCNC(=O)c1cccnc1)c1ccc(Br)cc1 | 14.6
52 | COc1ccc(C(=O)NC(=S)NNC(=O)COc2ccccc2)cc1 | -2.47
53 | C=CCn1c(SCc2nc3ccccc3c(=O)[nH]2)nc2sc3c(c2c1=O)CCCC3 | 2.93
54 | CC(Sc1nnnn1-c1ccc(O)cc1)C(=O)NC1CCCCC1C (centres unmarked) | -9.23

Row | Compound | hERG current change (%, negative = inhibition) at 10uM [%]
55 | COC(=O)c1cn(C(=O)c2ccccc2F)nc1N | -5.96
56 | COc1ccc(N(CC(=O)NCc2cccnc2)S(=O)(=O)c2ccc(C)c([N+](=O)[O-])c2)cc1 | -36.6
57 | COc1ccc(/C=C/C(=O)OC(C)CN2CCCCC2)cc1.Cl (centres unmarked) | -26.2
58 | C1CCN(Cc2nnnn2C2CCCC2)CC1 | 11.4
59 | O=C(Nc1nc2ccccc2[nH]1)c1ccc(F)c(S(=O)(=O)N2CCOCC2)c1 | -50.3
60 | CCOC(=O)c1oc2ccccc2c1NC(=O)c1cc(OC)cc(OC)c1 | 7.29
61 | COCCCN1CC(=O)N2C(c3ccccc3)c3[nH]c4ccccc4c3C[C@H]2C1=O (some centres unmarked) | -11.3
62 | CCN1CC(CN(C)Cc2cn(-c3ccc(C)cc3)nc2-c2ccc(F)cc2)CC1=O (centres unmarked) | -35.1
63 | COc1ccc2nc(NCCCNC(=O)c3cc(OC)c(OC)c(OC)c3)c(C#N)cc2c1 | -11
64 | N#Cc1nc(-c2ccccc2)oc1N1CCN(C(=O)c2ccco2)CC1 | -75.7
65 | CC1CCN(C(=S)NCCc2ccccc2)CC1 | -15.2
66 | Fc1ccc(-c2[nH]ncc2CN2CCN(c3ccc(F)cc3)CC2)cc1 | -44.5
67 | O=[N+]([O-])c1cc(CN2CCC(O)CC2)ccc1Cl | 9.08
68 | CC(C(=O)N1CCCC1)N(C)CC(=O)Nc1cccc(F)c1 (centres unmarked) | -0.435
69 | COc1ccc(CCNC(=O)Cc2cccc(C(F)(F)F)c2)cc1OC | 5.75
70 | Cc1sc2ncnc(NCCCO)c2c1C | 5.08
71 | CC1(C)CC(O)C(C)(C)N1O (centres unmarked) | 3.9
72 | Cc1ccc(NC(=O)CCN2CCc3ccccc3C2)cc1.Cl | -60.8
73 | COC(=O)[C@@]1(Cc2ccc(F)cc2)[C@H]2c3cc(C(=O)N(C)C)n(CCc4ccccn4)c3C[C@H]2CN1C(=O)c1ccccc1 | -64.8
74 | O=C(O)Cc1ccc(NC(=O)c2ccc3c(c2)C(=O)N(CC2CCCO2)C3=O)cc1 (centres unmarked) | 12.6
75 | O=C(CCN1C(=O)C2C3CCC(C3)C2C1=O)OCC(=O)c1ccc(Br)cc1 (centres unmarked) | -30.2
76 | O=C(Cc1ccccc1)N/N=C/c1cccnc1 | 20.3
77 | O=C1COc2ccc(S(=O)(=O)CCC(=O)N3CCN(c4ccccc4)CC3)cc2N1 | -13.1
78 | COc1ccc(C/C(N)=N/OC(=O)C(c2ccccc2)c2ccccc2)cc1OC | -14.5
79 | CCCN(CC1CC1)CC(O)c1ccccc1.O=C(O)C(=O)O (centres unmarked) | 4.51
80 | Cc1nnc(NC(=O)CN2CCN(Cc3ccccc3Cl)CC2)s1 | 6.08
